Results as given in ChEMBL document CHEMBL5308504, “Tm Shift (DSF) assay results for EUbOPEN Chemogenomics Library” (2023).

Assays:
Conditions in all cases: Compound concentration 20.0 uM, Protein concentration 2.0 uM, Result type QC Liability
[1] = biological target: Tyrosine-protein kinase ABL1 (Homo sapiens) (UniProt P00519)
[2] = biological target: Cyclin-dependent kinase 2 (Homo sapiens) (UniProt P24941)
[3] = biological target: Casein kinase I isoform delta (Homo sapiens) (UniProt P48730)
Casein kinase I isoform delta (Homo sapiens), sequence (P48730 whole entry, looked up, canonical isoform): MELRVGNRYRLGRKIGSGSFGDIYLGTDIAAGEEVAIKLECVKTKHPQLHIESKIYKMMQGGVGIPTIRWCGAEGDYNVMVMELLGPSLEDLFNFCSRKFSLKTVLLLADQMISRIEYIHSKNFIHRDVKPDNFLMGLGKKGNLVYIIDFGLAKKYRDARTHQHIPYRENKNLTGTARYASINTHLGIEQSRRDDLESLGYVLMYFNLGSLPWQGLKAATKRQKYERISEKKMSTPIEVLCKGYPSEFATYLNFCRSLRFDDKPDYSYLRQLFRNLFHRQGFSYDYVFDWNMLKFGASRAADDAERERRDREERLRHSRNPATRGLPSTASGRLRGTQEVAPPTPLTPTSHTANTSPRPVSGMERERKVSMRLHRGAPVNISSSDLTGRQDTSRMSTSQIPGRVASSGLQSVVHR

[4] = biological target: Glycogen synthase kinase-3 beta (Homo sapiens) (UniProt P49841)
Glycogen synthase kinase-3 beta (Homo sapiens), sequence (P49841 whole entry, looked up): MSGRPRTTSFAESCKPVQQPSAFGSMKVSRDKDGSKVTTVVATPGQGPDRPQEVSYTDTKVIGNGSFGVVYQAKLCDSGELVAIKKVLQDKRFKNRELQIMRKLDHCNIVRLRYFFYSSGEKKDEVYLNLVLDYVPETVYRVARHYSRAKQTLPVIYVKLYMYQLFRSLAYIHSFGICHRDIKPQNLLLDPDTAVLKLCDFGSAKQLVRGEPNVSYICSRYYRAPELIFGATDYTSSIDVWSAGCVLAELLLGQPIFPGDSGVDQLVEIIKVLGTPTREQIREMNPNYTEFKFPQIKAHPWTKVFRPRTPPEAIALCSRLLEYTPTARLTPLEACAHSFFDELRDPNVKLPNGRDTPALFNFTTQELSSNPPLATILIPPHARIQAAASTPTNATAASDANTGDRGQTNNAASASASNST

[5] = biological target: Mitogen-activated protein kinase 1 (Homo sapiens) (UniProt P28482)
Mitogen-activated protein kinase 1 (Homo sapiens), sequence (P28482 whole entry): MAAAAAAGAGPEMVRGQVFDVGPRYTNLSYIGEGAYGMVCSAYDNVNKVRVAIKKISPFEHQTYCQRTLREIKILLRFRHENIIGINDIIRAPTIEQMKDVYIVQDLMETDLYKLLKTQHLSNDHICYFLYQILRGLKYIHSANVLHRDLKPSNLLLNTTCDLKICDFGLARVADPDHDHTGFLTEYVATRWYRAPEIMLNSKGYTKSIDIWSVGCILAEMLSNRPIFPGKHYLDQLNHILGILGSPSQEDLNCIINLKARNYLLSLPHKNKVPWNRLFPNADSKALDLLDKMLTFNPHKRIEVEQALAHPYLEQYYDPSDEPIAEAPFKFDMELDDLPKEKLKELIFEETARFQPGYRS

[6] = biological target: T1, Aurora kinase A (Homo sapiens) (UniProt O14965)
T1 sequence (whole entry): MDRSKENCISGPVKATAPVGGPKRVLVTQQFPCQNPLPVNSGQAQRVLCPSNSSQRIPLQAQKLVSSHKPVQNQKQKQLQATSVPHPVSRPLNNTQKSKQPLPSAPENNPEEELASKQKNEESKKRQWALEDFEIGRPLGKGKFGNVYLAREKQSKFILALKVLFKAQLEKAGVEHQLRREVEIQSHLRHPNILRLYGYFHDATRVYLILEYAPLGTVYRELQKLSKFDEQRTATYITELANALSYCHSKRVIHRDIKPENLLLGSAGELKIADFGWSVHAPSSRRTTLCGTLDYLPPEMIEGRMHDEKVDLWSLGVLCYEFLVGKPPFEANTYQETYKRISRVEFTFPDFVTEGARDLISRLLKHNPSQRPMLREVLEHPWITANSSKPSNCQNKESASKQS

Tyrosine-protein kinase ABL1 (Homo sapiens), sequence (P00519 whole entry): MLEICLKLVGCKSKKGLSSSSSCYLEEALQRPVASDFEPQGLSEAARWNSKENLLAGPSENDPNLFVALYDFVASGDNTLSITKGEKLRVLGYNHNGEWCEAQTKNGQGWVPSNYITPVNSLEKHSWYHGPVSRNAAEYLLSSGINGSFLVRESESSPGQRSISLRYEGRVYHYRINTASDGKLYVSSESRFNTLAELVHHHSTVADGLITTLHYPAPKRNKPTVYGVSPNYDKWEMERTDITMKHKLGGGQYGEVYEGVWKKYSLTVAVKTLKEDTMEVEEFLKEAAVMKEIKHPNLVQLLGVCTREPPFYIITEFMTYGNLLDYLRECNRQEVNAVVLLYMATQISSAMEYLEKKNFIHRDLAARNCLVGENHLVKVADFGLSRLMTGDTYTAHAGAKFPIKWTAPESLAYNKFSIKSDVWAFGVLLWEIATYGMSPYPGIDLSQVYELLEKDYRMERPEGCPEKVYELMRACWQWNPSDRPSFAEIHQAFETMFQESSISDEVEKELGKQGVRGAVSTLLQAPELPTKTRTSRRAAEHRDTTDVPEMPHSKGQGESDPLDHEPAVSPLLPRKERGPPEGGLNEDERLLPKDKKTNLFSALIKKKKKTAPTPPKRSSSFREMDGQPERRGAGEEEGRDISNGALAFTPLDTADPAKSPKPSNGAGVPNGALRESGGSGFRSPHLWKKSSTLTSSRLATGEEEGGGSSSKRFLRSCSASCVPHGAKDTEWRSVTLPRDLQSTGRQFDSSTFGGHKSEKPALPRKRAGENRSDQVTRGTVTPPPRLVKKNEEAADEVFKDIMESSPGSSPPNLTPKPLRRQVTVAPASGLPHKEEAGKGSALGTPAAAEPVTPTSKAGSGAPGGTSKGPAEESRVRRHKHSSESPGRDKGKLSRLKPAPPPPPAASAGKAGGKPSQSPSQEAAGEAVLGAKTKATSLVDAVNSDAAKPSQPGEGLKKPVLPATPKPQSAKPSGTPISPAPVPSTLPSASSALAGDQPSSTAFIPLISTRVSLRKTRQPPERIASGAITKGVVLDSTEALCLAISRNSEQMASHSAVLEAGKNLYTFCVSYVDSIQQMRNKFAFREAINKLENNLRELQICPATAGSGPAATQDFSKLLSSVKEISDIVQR

Structure (SMILES) | ΔTm [1] [°C] | ΔTm [2] [°C] | ΔTm [3] [°C] | ΔTm [4] [°C] | ΔTm [5] [°C] | ΔTm [6] [°C]
CC(C)Nc1ncnc2cc(OCc3cccc([S@@](C)(=N)=O)c3)c(Br)cc12 | 2.87 | 0.49 | 1.35 | -0.51 | -0.37 | 4.25
O=C(O)c1ccc2c(c1)nc(NCc1ccccc1)c1ncncc12 | 0.29 | 1.34 | 0.62 | 1.21 | 0.05 | 1.85
O=C(O)c1ccc(CN2C[C@@H]3C[C@H]2CN3Cc2ccc(Oc3ccc(-c4ncco4)cc3)cc2)cc1 | 0.42 | 0.83 | 0.25 | -0.14 | 0.14 | -0.18
Cc1nccc(COC(=O)N2C[C@@H]3[C@@H](CNC(=O)c4ccc5[nH]nnc5c4)[C@@H]3C2)n1 | -0.16 | 0.19 | 0.34 | 0.22 | 0.26 | -0.07
COc1c(-c2cn(C3CCC(=O)NC3=O)nn2)csc1C(=O)N1CCCC1 (stereo unspecified) | 0.22 | 0.04 | 0 | -0.65 | 0.26 | -1.14
COc1cc(C)c(S(=O)(=O)N(C)CCC(=O)N[C@H]2CC[C@@H](N3CCC4CN(C)CC4C3)CC2)c(C)c1 (stereo partly specified) | 0.38 | -0.04 | 0.64 | 0.15 | 0.83 | -0.36
COc1cc2nc(-c3cc(F)ccc3O)nc(N[C@@H]3CNC[C@H]3C(C)(C)O)c2cc1OC | 2.31 | 3.24 | 4.64 | 3.22 | 3 | 3.06
CC(C)C[C@H](NC(=O)[C@@H](O)[C@H](N)Cc1ccccc1)C(=O)O | -0.05 | 1.32 | 0.13 | 0.33 | 0.15 | -0.07
CCn1c(CNC(=O)c2ncc(C)nc2N)[n+](CC)c2ccc(C(=O)N(C)CCN(C)C)cc21 | 0.1 | 0.39 | 0.2 | -0.02 | 0.08 | -0.29
Cn1c(Nc2c(Cl)cccc2Cl)nc2ccc3nc[nH]c(=O)c3c21 | 9.85 | 0.91 | 0.64 | 1.08 | 0.09 | 1.49
COC(=O)c1sccc1S(=O)(=O)Nc1ccc(Nc2ccccc2)cc1OC | 0.48 | 0.72 | 0.45 | -0.37 | -2.78 | -2.34
Cc1nc2ccccc2c(-c2ccc3c4c(ccnc24)CCO3)c1[C@H](OC(C)(C)C)C(=O)O | -0.44 | 0.2 | 0.28 | -0.88 | 0.3 | -0.03
NC(=O)C1CCCc2c1[nH]c1ccc(Cl)cc21 (stereo unspecified) | 0.05 | 0.79 | 0.23 | -0.8 | 0.44 | 0.7
CS(=O)(=O)NC(=O)CCC/C=C\C[C@H]1C(=O)C[C@@H](O)[C@@H]1/C=C/[C@@H](O)COc1ccccc1 | -0.33 | 0.46 | -0.2 | 0.54 | 0.01 | -0.19
O=C(O)CCCCN(CCc1cc(F)ccc1OCc1ccc(-c2ccc(C(F)(F)F)cc2)cc1)Cc1ccc(C(=O)O)cc1 | 0.64 | -0.19 | 0.21 | -1.11 | -0.69 | 0.32
Clc1ccccc1C(c1ccccc1)(c1ccccc1)n1ccnc1 | -1.2 | -1.88 | -0.72 | -2.38 | -0.79 | -2.33
N[C@@H]1CCCC[C@H]1Oc1ccc2ncc(-c3cc4ccccc4o3)n2n1 | 0.63 | 1.2 | 1.01 | 4.43 | 0.17 | 1.07
Cn1ccc(Cn2cnc(-c3ccc(F)cc3)c2-c2ccnc3[nH]ccc23)n1 | 0.71 | 0.42 | 6.32 | -0.53 | 0.21 | -0.97

Structure (SMILES) | ΔTm [1] [°C] | ΔTm [2] [°C] | ΔTm [3] [°C] | ΔTm [4] [°C] | ΔTm [5] [°C] | ΔTm [6] [°C]
COc1ccc(-c2cc3c(C)nc(N)nc3n([C@H]3CC[C@H](OCCO)CC3)c2=O)cn1 | 0.46 | 0 | -0.16 | -0.85 | 0.38 | -0.59
COc1cc(C(=O)NC2CCN(C)CC2)ccc1Nc1ncc2c(n1)N(C1CCCC1)CC(F)(F)C(=O)N2C | 0.35 | 0.09 | 1.15 | -0.4 | 0.38 | 0.78
CC1CCN(C(=O)[C@@H](CCn2cccc2C#N)NS(=O)(=O)c2cccc3[nH]ccc23)CC1 | 0.25 | 0.59 | 0.33 | -0.44 | -8.81 | 0.05
CCOC(=O)CS(=O)(=O)c1ccc([C@@H](CO)NC(=O)c2cc3c(Cl)c(Cl)c(C)cc3n2C)cc1 | -1.39 | 0.21 | 1.93 | -1.8 | 0.66 | -4.67
CN(C)CCCNc1ccnc(Nc2cccc(Cl)c2)n1 | 2.74 | 2.3 | 0.78 | 6.75 | 0.51 | 2.26
CCC(C(=O)Nc1ccc(-c2cc3ccccc3s2)c(C(N)=O)c1)c1nccs1 (stereo unspecified) | 0.88 | 0.25 | 0.47 | 0.69 | 0.41 | 0.34
CC(C)(O)c1coc(S(=O)(=O)NC(=O)Nc2c3c(cc4c2CCC4)CCC3)c1 | 0.65 | 1.24 | 0.37 | 0.29 | 0.43 | 0.25
COc1cc(O)c(C(CC(=O)N2C[C@H](C)C[C@H](C)C2)c2ccc3c(c2)OCO3)c(OC)c1 (stereo partly specified) | 4.29 | 0.29 | 0.17 | 1 | 0.25 | 0.33
Cn1cc(C(=O)O)c2ccc(N3CCC(OCc4c(-c5c(Cl)cccc5Cl)noc4C4CC4)CC3)cc21 | 0.5 | 0.93 | 1.17 | 0.23 | 0.52 | -1.5
Cn1c(C(=O)N[C@@H](CO)c2ccc(C(=O)O)cc2)cc2cc(Cl)ccc21 | -0.2 | 0.54 | 0.58 | 0.38 | -0.04 | 0.34
COc1cccc(-c2c(C)c(Cc3c(F)cccc3C(F)(F)F)c3n(c2=O)[C@@H]([C@@H](N)c2ccccc2)CS3)c1F | -0.84 | -0.89 | -2.7 | -0.72 | -2.02 | -0.62
C[C@H]1CN(C2COC2)CCN1c1ccc(Nc2cc(-c3ccnc(N4CCn5c(cc6c5CC(C)(C)C6)C4=O)c3CO)cn(C)c2=O)nc1 | 3.14 | -0.09 | 0.48 | -0.54 | -0.67 | 1.75
CN(C)CC#Cc1ccc2[nH]c3c(c2c1)-c1nc(N)ncc1CCC3 | 0.75 | -0.08 | 3.05 | 0.06 | 0.46 | 1.23
CCCCC/C=C/C=C1/C(=O)C=C[C@@H]1C/C=C\CCCC(=O)O | -2.05 | -0.61 | -0.75 | -0.25 | -0.53 | -1.52
C[C@]12CC[C@@H]3c4ccc(O)cc4CC[C@H]3[C@@H]1C[C@H]1OC(=O)C[C@]12O | -0.2 | 0.7 | 0.32 | 0.78 | 0.29 | 0.5
CN[C@@H](C)C(=O)N[C@H]1CN(C(=O)CC(C)C)CC[C@H]2CC[C@@H](C(=O)NC(c3ccccc3)c3ccccc3)N2C1=O | -0.01 | 0.45 | 0.05 | -0.59 | 0.19 | 0.17
CCN1C(=O)N(c2c(F)c(OC)cc(OC)c2F)Cc2cnc3[nH]c(CN4CCOCC4)cc3c21 | 0.38 | 6.96 | 0.58 | -0.33 | 0.45 | 1.85
C/C=C1\C(=O)CC2C3CCC4=CC(=O)CC[C@]4(C)C3CC[C@]12C (stereo partly specified) | 0.07 | -0.3 | 0.63 | -1.05 | 0.47 | -1.78
